# Bioassay records (PubChem BioAssay)
# An excerpt weighted towards active compounds, which were near 1.3% of everything screened.
# GLD-1 TGE inh – GLD-1-TGE RNA interaction inhibition (C. elegans); purified GLD-1 + fluorescein TGE RNA, fluorescence polarization; inhibition, % at 5.96 µM; 0.44% of 320,000 active; AID 2280;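 active = percent inhibition above a per-plate cutoff, the plate mean of test compounds plus 3 SD, cut at about 30% in these data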
# Target sequence (Q17339 whole entry, looked up): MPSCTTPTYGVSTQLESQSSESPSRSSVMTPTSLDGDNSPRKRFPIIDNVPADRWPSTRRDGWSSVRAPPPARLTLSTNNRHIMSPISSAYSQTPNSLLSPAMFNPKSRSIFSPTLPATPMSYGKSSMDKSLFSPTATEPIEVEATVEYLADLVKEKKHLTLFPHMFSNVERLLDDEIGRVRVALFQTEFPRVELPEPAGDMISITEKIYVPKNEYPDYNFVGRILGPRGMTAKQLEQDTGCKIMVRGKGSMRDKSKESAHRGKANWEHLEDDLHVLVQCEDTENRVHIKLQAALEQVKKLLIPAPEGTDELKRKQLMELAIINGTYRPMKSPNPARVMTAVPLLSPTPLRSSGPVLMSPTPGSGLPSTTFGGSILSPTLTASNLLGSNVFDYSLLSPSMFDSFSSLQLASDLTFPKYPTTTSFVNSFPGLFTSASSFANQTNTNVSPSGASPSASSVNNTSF
# Bcl-xL primary – blocks human Bcl-xL binding to Bim BH3 peptide. AID 2129. GST-Bcl-xL / FITC-Bim BH3 peptide fluorescence polarization. inhibition, % at 10.9 µM. 0.7% of 320,000 active;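 active = inhibition above the mean of all tested compounds plus 3 SD, cutoff set per campaign, cut at about 30% in these data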;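 also: inhibitors lower millipolarization by displacing the labeled peptide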
# MEX-5 binding – C. elegans MEX-5 TCR-2 RNA binding activity; MEX-5/FITC-TCR2 RNA binding, fluorescence polarization; stronger effect = lower value; activity score (negative = inhibition of binding), % at 10 µM; 0.38% of 300,000 active;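 active = inhibition past about -25% in most replicates, and total fluorescence under double the plate's negative control median, limit read from the data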
# EBV gp42 inh – EBV gp42 inhibition; 0.42% of 220,000 active; Q1HVG2; Fluorescence polarization binding assay, mP read-out; inhibition, % (tested at 21.74 µM); in the data active = inhibition above about 50%
# E coli Lon inh – inhibitors of E. coli Lon protease. P0A9M0. purified E. coli Lon protease, fluorescence polarization. inhibition, % at 7.94 µM. 0.42% of 360,000 active. AID 602123; in the data active = inhibition above about 13%, passing the limit was not always enough
# Numbers stand for hits; i = inactive; ? = inconclusive; nt = no result shown; + = active, no number.
SMILES,GLD-1 TGE inh,Bcl-xL primary,MEX-5 binding,EBV gp42 inh,E coli Lon inh
CC(C)c1ccc(C2C3CSCC=C3C(C#N)=C(N)C2(C#N)C#N)cc1 (configuration not stated),i,i,i,i,nt
CN(C)Cc1c(O)ccc2c1O/C(=C\C=C\c1ccccc1)C2=O,i,78,?,i,i
COc1cccc(C(=O)N(c2ccc(OC)cc2OC)C2C=CS(=O)(=O)C2)c1 (configuration not stated),i,61,i,i,i
COc1ccc(NC(=S)NNC(=O)Cn2nc([N+](=O)[O-])cc2C)cc1,i,i,i,i,i
COc1ccc(C(=O)/C=C/Nc2ccc([N+](=O)[O-])cc2C)cc1OC,i,i,-43,i,i
CCOc1cc(C(c2c(C)[nH][nH]c2=O)c2c(C)[nH][nH]c2=O)cc(Cl)c1O,i,i,i,nt,i
O=C(CSc1nc(-c2ccc(F)cc2)nc2c1Cc1ccccc1O2)Nc1cccc(C(=O)O)c1,nt,nt,i,71,i
S=C(Nc1ccc2nc(-c3ccccn3)c(-c3ccccn3)nc2c1)N1CCCCCC1,i,35,i,i,i
CC(=O)[C@]1(O)Cc2c(O)c3c(c(O)c2[C@@H](O[C@H]2C[C@H](N)[C@H](O)[C@H](C)O2)C1)C(=O)c1ccccc1C3=O,+,+,?,nt,nt
CC(C)(C)c1nn(-c2ccccc2)c2[nH]c(=O)c(CNCc3ccco3)cc12,i,i,-26.5,i,i
Brc1ccc2nc(-c3ccccc3)c(Cc3ccsc3)n2c1,nt,nt,nt,nt,i
O=C1c2ccccc2S(=O)(=O)c2cc(N3CCC(C(=O)N4CCCCC4)CC3)ccc21,i,i,?,nt,nt
COc1ccc(C(=S)N2CCN(c3ccccc3C)CC2)cc1,i,i,i,i,i
O=C1C(=Cc2cccn2-c2ccc(O)cc2)C(=O)c2ccccc21,60.8,169.1,i,82.4,i
CC1=CC(C)(C)Nc2ccc(OC(=O)CN3C(=O)c4cccc5cccc(c45)C3=O)cc21,i,36,i,i,i
O=C(NC1CC1)C1=C[C@H](c2c[nH]c3ccccc23)C[C@H](OCCCCO)O1,i,i,i,i,i
CCOC(=O)N1CCN(CC(=O)c2ccc(O)c(C)c2O)CC1,i,i,i,nt,i
O=C(CNC(=O)/C=C/c1ccco1)N=Nc1c(O)[nH]c2ccccc12,i,i,-29,nt,i
O=C1C(Nc2cccc(O)c2)=C(N2CCCCC2)C(=O)c2ccccc21,70.6,56.8,i,i,i
N=c1c(C(=O)NCc2ccco2)cc2c(=O)n3ccccc3nc2n1CCc1ccccc1,i,32,i,i,i
Cc1c(CN2CCCCC2)c(O)n(CCCO)c(=O)c1C#N,i,35.3,-45.7,i,i
O=C(N/N=C/c1ccncc1)c1nn(Cc2ccccc2)c(=O)c2ccccc12,i,i,i,i,i
O=C1OCCOC2CCCc3oc(C4=CCCCC4)c1c32 (configuration not stated),nt,nt,nt,nt,i
COc1ccc(N(C(C)=O)C2C=CS(=O)(=O)C2)c(OC)c1 (configuration not stated),i,i,i,i,i
CCN1CCN(Cc2c(O)ccc3c2O/C(=C\c2ccccc2)C3=O)CC1,i,54,-34,i,i
SMILES,GLD-1 TGE inh,Bcl-xL primary,MEX-5 binding,EBV gp42 inh,E coli Lon inh
CCOC(=O)/C=c1\s/c(=C\c2ccc3cc(OC)ccc3c2)c(=O)n1CC(=O)NCC1CCCO1 (configuration not stated),i,i,-47.1,i,i
O=[N+]([O-])c1ccc(/C=C/C2=NN(c3ccccc3)C(c3ccco3)C2)cc1 (configuration not stated),i,67.1,nt,i,i
O=C1c2sc3nc4n(c(=O)c3c2CCC1Br)CCCCC4 (configuration not stated),i,30,i,i,i
N#CC1=C(N)C(C#N)(C#N)C(c2cccnc2)C2CCCC=C12 (configuration not stated),60,84,-26,i,nt
N=c1oc2cc(O)ccc2cc1C(=O)Nc1ccccn1,i,i,nt,77,nt
CCCSCCCNC(=O)CN1C(=O)COc2ccc(S(=O)(=O)N3CCCC3)cc21,i,i,i,nt,i
COc1ccc(NC(=O)CN(C)C(=O)CCCNC(=O)c2ccc(Cl)cc2)cc1,i,i,i,nt,i
COC(OC)c1ccnc(-c2ccc(OC(=O)c3cccs3)cc2)n1,i,i,i,58.9,i
CC1Cc2ccccc2N1C(=O)CN1CCC(n2nnc3cc(C(F)(F)F)ccc32)CC1 (configuration not stated),i,i,i,100,i
COc1ccc(C(=O)/C=C/Nc2ccc([N+](=O)[O-])cc2C)c(OC)c1,i,i,?,i,i
